In PubChem BioAssay AID1159580 (chemical genetic matrix, 2015):
About 2,000 (36%) of roughly 5,500 compounds were called active. Not shown: some 18% with an inconclusive outcome. The list shows a part of the results. A number with no mark means an inactive call. No stated cut-off is given here; in the data, active means normalized growth mostly below about 0.91 (no sharp cut-off); inconclusive means no clear call, values can overlap the other calls; inactive means mostly above about 0.92.

Assay: chemical genetic growth profiling, strain panel (AID 1159580);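 further: tested at 20 µM; growth read once vehicle control cultures reached saturation at 30 °C; 1 = growth at the plate median or of vehicle wells; lower values mean less growth of the strain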
Details: growth OD
[1] = S. cerevisiae deletion strains, locus YCL061C, strain MRC1, hits give low values
[2] = S. cerevisiae deletion strains, locus YHR030C, strain SLT2, hits give low values
[3] = S. cerevisiae deletion strains, locus YJL187C, strain SWE1, hits give low values

CC(=O)NS(=O)(=O)c1ccc(NC(=O)c2ccccc2C(=O)O)cc1
normalized growth (S. cerevisiae deletion strains, locus YAL021C, strain ccr4, hits give low values): 1.01
normalized growth (S. cerevisiae deletion strains, locus YAL026C, strain drs2, hits give low values): 1.02
normalized growth (S. cerevisiae deletion strains, locus YAL030W, strain snc1, hits give low values): 1.02
normalized growth (S. cerevisiae deletion strains, locus YBL061C, strain skt5, hits give low values): 1.01
normalized growth (S. cerevisiae deletion strains, locus YBR009C, strain hhf1, hits give low values): 1.03
normalized growth (S. cerevisiae deletion strains, locus YBR023C, strain chs3, hits give low values): 1.02
normalized growth (S. cerevisiae deletion strains, locus YBR171W, strain sec66, hits give low values): 1.04
normalized growth (S. cerevisiae deletion strains, locus YBR231C, strain swc5, hits give low values): 1.01
normalized growth (S. cerevisiae deletion strains, locus YBR279W, strain paf1, hits give low values): 1.02
normalized growth (S. cerevisiae deletion strains, locus YCL011C, strain gbp2, hits give low values): 1.01
normalized growth (S. cerevisiae deletion strains, locus YCL016C, strain dcc1, hits give low values): 1.02
normalized growth [1]: 1.02
normalized growth (S. cerevisiae deletion strains, locus YCL069W, strain vba3, hits give low values): 1.02
normalized growth (S. cerevisiae deletion strains, locus YCR088W, strain abp1, hits give low values): 1.01
normalized growth (S. cerevisiae deletion strains, locus YDL005C, strain med2, hits give low values): 1.02
normalized growth (S. cerevisiae deletion strains, locus YDL040C, strain nat1, hits give low values): 1.02
normalized growth (S. cerevisiae deletion strains, locus YDR001C, strain nth1, hits give low values): 1.01
normalized growth (S. cerevisiae deletion strains, locus YDR069C, strain doa4, hits give low values): 1.02
normalized growth (S. cerevisiae deletion strains, locus YDR137W, strain rgp1, hits give low values): 1.04
normalized growth (S. cerevisiae deletion strains, locus YDR159W, strain sac3, hits give low values): 1.04
normalized growth (S. cerevisiae deletion strains, locus YDR195W, strain ref2): 1.01
normalized growth (S. cerevisiae deletion strains, locus YDR297W, strain sur2, hits give low values): 1.01
normalized growth (S. cerevisiae deletion strains, locus YDR334W, strain swr1, hits give low values): 1.01
normalized growth (S. cerevisiae deletion strains, locus YDR335W, strain msn5, hits give low values): 1.01
normalized growth (S. cerevisiae deletion strains, locus YDR392W, strain spt3, hits give low values): 1.01
normalized growth (S. cerevisiae deletion strains, locus YEL003W, strain gim4, hits give low values): 1.01
normalized growth (S. cerevisiae deletion strains, locus YEL037C, strain rad23, hits give low values): 1.01
normalized growth (S. cerevisiae deletion strains, locus YEL061C, strain CIN8 (second series), hits give low values): 1.02
normalized growth (S. cerevisiae deletion strains, locus YER015W, strain faa2, hits give low values): 1.02
normalized growth (S. cerevisiae deletion strains, locus YER016W, strain bim1, hits give low values): 1.02
normalized growth (S. cerevisiae deletion strains, locus YER111C, strain swi4, hits give low values): 1.02
normalized growth (S. cerevisiae deletion strains, locus YER155C, strain BEM2 (second series), hits give low values): 1.05
normalized growth (S. cerevisiae deletion strains, locus YFR010W, strain ubp6, hits give low values): 1.02
normalized growth (S. cerevisiae deletion strains, locus YGL167C, strain pmr1, hits give low values): 1.02
normalized growth (S. cerevisiae deletion strains, locus YGL173C, strain kem1, hits give low values): 1.02
normalized growth (S. cerevisiae deletion strains, locus YGL227W, strain vid30, hits give low values): 1.02
normalized growth (S. cerevisiae deletion strains, locus YGL240W, strain doc1, hits give low values): 1.01
normalized growth (S. cerevisiae deletion strains, locus YGL253W, strain hxk2, hits give low values): 1.02
normalized growth (S. cerevisiae deletion strains, locus YHR013C, strain ard1, hits give low values): 1.02
normalized growth (S. cerevisiae deletion strains, locus YHR027C, strain rpn1, hits give low values): 1.02
normalized growth [2]: 0.958
normalized growth (S. cerevisiae deletion strains, locus YHR079C, strain IRE1, hits give low values): 0.969
normalized growth (S. cerevisiae deletion strains, locus YHR142W, strain chs7, hits give low values): 1.04
normalized growth (S. cerevisiae deletion strains, locus YJL092W, strain hpr5, hits give low values): 1.01
normalized growth (S. cerevisiae deletion strains, locus YJL095W, strain BCK1 (second series), hits give low values): 1.02
normalized growth (S. cerevisiae deletion strains, locus YJL095W, strain BCK1, hits give low values): 0.972
normalized growth (S. cerevisiae deletion strains, locus YJL115W, strain asf1, hits give low values): 1.02
normalized growth (S. cerevisiae deletion strains, locus YJL129C, strain trk1, hits give low values): 1.03
normalized growth (S. cerevisiae deletion strains, locus YJL154C, strain vps35, hits give low values): 1.02
normalized growth (S. cerevisiae deletion strains, locus YJL164C, strain tpk1, hits give low values): 1.01
normalized growth (S. cerevisiae deletion strains, locus YJL166W, strain qcr8, hits give low values): 1.02
normalized growth [3]: 1.01
normalized growth (S. cerevisiae deletion strains, locus YJR066W, strain TOR1, hits give low values): 0.949
normalized growth (S. cerevisiae deletion strains, locus YKL160W, strain elf1, hits give low values): 1.02
normalized growth (S. cerevisiae deletion strains, locus YKR026C, strain gcn3, hits give low values): 1
normalized growth (S. cerevisiae deletion strains, locus YKR091W, strain srl3, hits give low values): 1.01
normalized growth (S. cerevisiae deletion strains, locus YLL001W, strain dnm1, hits give low values): 1.01
normalized growth (S. cerevisiae deletion strains, locus YLL026W, hits give low values): 1.02
normalized growth (S. cerevisiae deletion strains, locus YLL041C, strain sdh2, hits give low values): 1.02
normalized growth (S. cerevisiae deletion strains, locus YLR027C, strain aat2, hits give low values): 1.02
normalized growth (S. cerevisiae deletion strains, locus YLR113W, strain HOG1, hits give low values): 0.976
normalized growth (S. cerevisiae deletion strains, locus YLR221C, strain rsa3, hits give low values): 1.02
normalized growth (S. cerevisiae deletion strains, locus YLR258W, strain gsy2, hits give low values): 1.01
normalized growth (S. cerevisiae deletion strains, locus YLR262C, strain YPT6 (second series), hits give low values): 1.03
normalized growth (S. cerevisiae deletion strains, locus YLR320W, strain mms22, hits give low values): 1.03
normalized growth (S. cerevisiae deletion strains, locus YLR342W, strain FKS1, hits give low values): 1.01
normalized growth (S. cerevisiae deletion strains, locus YLR357W, strain rsc2, hits give low values): 1.05
normalized growth (S. cerevisiae deletion strains, locus YLR370C, strain arc18, hits give low values): 1.02
normalized growth (S. cerevisiae deletion strains, locus YLR384C, strain iki3, hits give low values): 1.03
normalized growth (S. cerevisiae deletion strains, locus YML120C, strain ndi1, hits give low values): 1.01
normalized growth (S. cerevisiae deletion strains, locus YMR058W, strain fet3, hits give low values): 1.04
normalized growth (S. cerevisiae deletion strains, locus YMR125W, strain sto1, hits give low values): 1.03
normalized growth (S. cerevisiae deletion strains, locus YMR129W, hits give low values): 1.03
normalized growth (S. cerevisiae deletion strains, locus YMR205C, strain PFK2, hits give low values): 1.02
normalized growth (S. cerevisiae deletion strains, locus YMR231W, strain pep5, hits give low values): 1.02
normalized growth (S. cerevisiae deletion strains, locus YNL071W, strain lat1, hits give low values): 1.02
normalized growth (S. cerevisiae deletion strains, locus YNL183C, strain NPR1, hits give low values): 0.91
normalized growth (S. cerevisiae deletion strains, locus YNL209W, strain ssb2, hits give low values): 1.02
normalized growth (S. cerevisiae deletion strains, locus YNL248C, strain rpa49, hits give low values): 1.02
normalized growth (S. cerevisiae deletion strains, locus YNL322C, strain KRE1 (second series), hits give low values): 1.01
normalized growth (S. cerevisiae deletion strains, locus YNR049C, strain mso1, hits give low values): 1.01
normalized growth (S. cerevisiae deletion strains, locus YOR001W, strain rrp6, hits give low values): 1.02
normalized growth (S. cerevisiae deletion strains, locus YOR070C, strain gyp1, hits give low values): 1.01
normalized growth (S. cerevisiae deletion strains, locus YOR080W, strain dia2, hits give low values): 1.01
normalized growth (S. cerevisiae deletion strains, locus YOR083W, strain WHI5, hits give low values): 1.01
normalized growth (S. cerevisiae deletion strains, locus YOR106W, strain vam3, hits give low values): 1.03
normalized growth (S. cerevisiae deletion strains, locus YOR231W, strain MKK1, hits give low values): 0.953
normalized growth (S. cerevisiae deletion strains, locus YOR265W, strain rbl2, hits give low values): 1.03
normalized growth (S. cerevisiae deletion strains, locus YOR270C, strain vph1, hits give low values): 1.05
normalized growth (S. cerevisiae deletion strains, locus YOR290C, strain snf2, hits give low values): 1.04
normalized growth (S. cerevisiae deletion strains, locus YPL051W, strain arl3, hits give low values): 1.03
normalized growth (S. cerevisiae deletion strains, locus YPL078C, strain atp4, hits give low values): 1.02
normalized growth (S. cerevisiae deletion strains, locus YPL106C, strain sse1, hits give low values): 0.991
normalized growth (S. cerevisiae deletion strains, locus YPL240C, strain hsp82, hits give low values): 1.01
normalized growth (S. cerevisiae deletion strains, locus YPL256C, strain CLN2, hits give low values): 0.975

CNS(=O)(=O)c1cc(Br)ccc1S(=O)c1ccccc1C(=O)O (stereo not given)
normalized growth (S. cerevisiae deletion strains, locus YAL013W, strain DEP1, hits give low values): 1
normalized growth (S. cerevisiae deletion strains, locus YBR229C, strain ROT2, hits give low values): 1
normalized growth [1]: 1
normalized growth (S. cerevisiae deletion strains, locus YDL101C, strain DUN1, hits give low values): 1.05
normalized growth (S. cerevisiae deletion strains, locus YDR150W, strain NUM1, hits give low values): 1.01
normalized growth (S. cerevisiae deletion strains, locus YEL061C, strain CIN8, hits give low values): 1.02
normalized growth (S. cerevisiae deletion strains, locus YGR078C, strain PAC10, hits give low values): 1.01
normalized growth [2]: 0.98
normalized growth (S. cerevisiae deletion strains, locus YHR087W, strain rtc3, hits give low values): 1.03
normalized growth [3]: 1
normalized growth (S. cerevisiae deletion strains, locus YJR043C, strain POL32, hits give low values): 1
normalized growth (S. cerevisiae deletion strains, locus YJR075W, strain HOC1, hits give low values): 0.997
normalized growth (S. cerevisiae deletion strains, locus YKL190W, strain CNB1, hits give low values): 0.982
normalized growth (S. cerevisiae deletion strains, locus YLR039C, strain RIC1, hits give low values): 1.01
normalized growth (S. cerevisiae deletion strains, locus YLR058C, strain SHM2 (second series), hits give low values): 0.992
normalized growth (S. cerevisiae deletion strains, locus YLR085C, strain ARP6, hits give low values): 0.983
normalized growth (S. cerevisiae deletion strains, locus YLR262C, strain YPT6, hits give low values): 1.02
normalized growth (S. cerevisiae deletion strains, locus YML094W, strain GIM5, hits give low values): 1.15 [resistant] (active)
normalized growth (S. cerevisiae deletion strains, locus YMR219W, strain ESC1, hits give low values): 1.01
normalized growth (S. cerevisiae deletion strains, locus YMR263W, strain SAP30, hits give low values): 0.984
normalized growth (S. cerevisiae deletion strains, locus YMR307W, strain GAS1, hits give low values): 0.942
normalized growth (S. cerevisiae deletion strains, locus YNL153C, strain GIM3, hits give low values): 1.03
normalized growth (S. cerevisiae deletion strains, locus YNL298W, strain CLA4 (second series), hits give low values): 0.995
normalized growth (S. cerevisiae deletion strains, locus YNL322C, strain KRE1, hits give low values): 1.01
normalized growth (S. cerevisiae deletion strains, locus YNR030W, strain Alg12, hits give low values): 1.03
normalized growth (S. cerevisiae deletion strains, locus YOL006C, strain TOP1, hits give low values): 0.975
normalized growth (S. cerevisiae deletion strains, locus YPL055C, strain LGE1, hits give low values): 1.04
normalized growth (S. cerevisiae deletion strains, locus YPL241C, strain CIN2, hits give low values): 1.04
normalized growth (S. cerevisiae deletion strains, locus YPR135W, strain CTF4, hits give low values): 1.15
normalized growth (S. cerevisiae strains, strain wild type, hits give low values): 0.968
